Test results: PubChem BioAssay

What follows are compounds tested against NADPH oxidase 5 (Homo sapiens) (UniProt Q96PH1) (assay: compounds shifting NOX5 Amplex Red fluorescence – cell-based, HEK293-NOX5, NOX inhibitor project, primary screen (AID 1161)). Details: HEK293-NOX5, ionomycin, 45 min, higher = more signal.
Sequence of NADPH oxidase 5 (Homo sapiens) (Q96PH1 whole entry, looked up): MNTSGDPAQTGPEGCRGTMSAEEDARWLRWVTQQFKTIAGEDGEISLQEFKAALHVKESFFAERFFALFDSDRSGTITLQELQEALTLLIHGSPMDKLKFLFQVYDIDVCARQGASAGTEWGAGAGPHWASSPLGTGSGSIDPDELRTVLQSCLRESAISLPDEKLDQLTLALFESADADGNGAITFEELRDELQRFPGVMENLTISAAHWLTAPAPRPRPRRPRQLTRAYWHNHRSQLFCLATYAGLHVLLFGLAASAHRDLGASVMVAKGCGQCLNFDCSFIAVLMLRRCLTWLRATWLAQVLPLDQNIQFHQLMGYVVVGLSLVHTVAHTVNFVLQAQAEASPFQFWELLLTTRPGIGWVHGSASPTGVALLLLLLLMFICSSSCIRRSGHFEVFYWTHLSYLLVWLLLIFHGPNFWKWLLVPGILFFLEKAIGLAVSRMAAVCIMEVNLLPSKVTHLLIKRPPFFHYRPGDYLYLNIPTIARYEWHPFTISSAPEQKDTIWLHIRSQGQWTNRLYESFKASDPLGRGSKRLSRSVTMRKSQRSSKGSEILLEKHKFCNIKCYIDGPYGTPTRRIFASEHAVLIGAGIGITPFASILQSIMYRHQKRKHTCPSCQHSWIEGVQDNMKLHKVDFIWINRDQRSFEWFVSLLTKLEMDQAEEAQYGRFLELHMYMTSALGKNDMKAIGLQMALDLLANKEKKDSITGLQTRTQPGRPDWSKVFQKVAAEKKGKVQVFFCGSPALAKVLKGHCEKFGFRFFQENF
With CC(=O)OC[C@H]1O[C@@H](ON=C(C)C)[C@H](OC(C)=O)[C@@H](OC(C)=O)[C@@H]1OC(C)=O the z-score was -0.611. Work on CC(C)=CCCC(C)=CCON=C1[C@H]2CCn3c(=O)n(-c4ccccc4)c(=O)n3[C@H]2[C@H](O)[C@@H]2O[C@H]12 yielded a z-score of -0.799. COC(=O)CC=C[C@@H](C)[C@@H](C=NOC[C@@H](C)[C@H](OCc1ccccc1)C(C)C)OC was tested, and the z-score was -2.2. CCOC(=O)CCN1C(=O)[C@H]2[C@H]3[C@H](O)[C@H](O)CC(=NO[C@@H]4O[C@H](CO)[C@@H](O)[C@H](O)[C@H]4O)[C@@H]3CC[C@H]2C1=O showed a z-score of -2.16. Work on COC(=O)[C@H](C)NC(=O)CCC1CC(OC(=O)NCc2ccc3c(c2)OCO3)CC2(CCCC(COC(=O)NCCc3ccc(Cl)cc3)O2)O1 (stereo partly drawn) yielded a z-score of 0.879. Work on CC(CCN1CCCc2nc(C)c(C)cc21)=NOC[C@@H](O)COCc1ccco1 yielded a z-score of -0.144. CC(CCN1CCCCc2nc(C)c(C)cc21)=NO[C@@H](C)c1cc(-c2c(C)cc(C)cc2C)no1 showed a z-score of -2.5. Work on C[C@H]1CC[C@@H](C(=O)O)N[C@@H]1c1ccc(C#Cc2ccccc2)cc1 yielded a z-score of 1.93. Compound COc1ccc(O[C@H]2C=C[C@@H](c3ccccc3)O[C@@H]2COC(=O)NCc2cccc3ccccc23)cc1 has a z-score of -0.406. With CC(C)CON=C1C[C@@H](O)[C@@H](O)[C@@H]2[C@@H]3C(=O)N(C(C)(C)C)C(=O)[C@@H]3CC[C@@H]12 the z-score was -2.22. CC(C)CON=C1[C@H]2CCn3c(=O)n(C)c(=O)n3[C@H]2[C@H](O)[C@@H]2O[C@H]12 was tested, and the z-score was -0.0469. CCOC(=O)CCN1C(=O)[C@H]2[C@H]3[C@H](O)[C@H](O)CC(=O)[C@@H]3CC[C@H]2C1=O showed a z-score of -0.0545. CC1(C)O[C@H]2OC([C@H](O)CON3C(=O)c4ccccc4C3=O)[C@H](O)[C@H]2O1 (stereo partly drawn) showed a z-score of 0.145. For COc1cccc([C@H](O)Cn2cc(-c3ccc(CON=C(C)C)cc3)nn2)c1, the z-score was -0.169. Work on COCC#Cc1ccc([C@@H]2N[C@H](C(=O)O)CC[C@H]2C)cc1 yielded a z-score of 0.723. With O=C1C[C@H](c2ccccc2)[C@H](c2ccc(Br)cc2)O1 the z-score was -0.446. CCCNC(=O)OC[C@H]1O[C@H](CCON=C[C@@H](NS(=O)(=O)c2ccc(C)cc2)[C@H](C)C=CCC(=O)OC)C=C[C@@H]1Oc1ccc(OC)cc1 showed a z-score of -0.746. For CCOC(=O)[C@H](Cc1ccccc1)NC(=O)CCC1CC(OC(=O)NCCc2ccc(F)cc2)CC2(CCCC(COC(=O)NCCOc3ccccc3)O2)O1 (stereo partly drawn), the z-score was 0.471. Compound C=CC[C@@H]1C=C[C@H](Oc2ccc(C)cc2)[C@@H](COC(=O)NCc2cccc3ccccc23)O1 has a z-score of -0.146. O=C1C2=CC[C@H]3C(=O)N(C[C@@H]4CCCO4)C(=O)[C@H]3[C@H]2[C@H](O)[C@@H]2O[C@H]12 gave a z-score of 0.271. CSCC[C@@H]1NC(=O)CC=C[C@@H](C)COC(=O)[C@H](C)COC1=O was tested, and the z-score was 0.515. COC(=O)[C@H](Cc1ccccc1)NC(=O)[C@@H](C)CO gave a z-score of -2.94. For O=C1[C@H]2[C@H]3[C@H](O)[C@H](O)CC(=NOCc4ccccc4)[C@@H]3CC[C@H]2C(=O)N1c1cccc(Oc2ccccc2)c1, the z-score was -1.18. CC(C)C(=O)N[C@H]1CCCN1C(=O)C=Cc1ccccc1 gave a z-score of -0.732. CCN1C(=O)[C@H]2[C@H]3[C@H](O)[C@H](O)CC(=NOCC(C)C)[C@H]3CC[C@H]2C1=O gave a z-score of -0.231. C#CCCCON=C1[C@H]2CCn3c(=O)n(Cc4cc5c(cc4Cl)OCO5)c(=O)n3[C@H]2[C@H](O)[C@@H]2O[C@H]12 showed a z-score of -0.275. COC(=O)[C@H](C)NC(=O)CCC1CC(OC(=O)NCc2cccc3ccccc23)CC2(CCCC(COC(=O)NCCOc3ccccc3)O2)O1 (stereo partly drawn) gave a z-score of -0.19. CO[C@H]1COC(=O)CC=C[C@@H](C)COC(=O)[C@H]2CCCN2C(=O)CC=C[C@H]1C was tested, and the z-score was 0.364. Compound O=C1C[C@@H](O)[C@@H](O)[C@@H]2[C@@H]3C(=O)N(C4CCCCC4)C(=O)[C@@H]3CC[C@@H]12 has a z-score of 0.0192. CN1CCc2nc(-c3ccccc3)c(-c3ccccc3)cc2C1 gave a z-score of -0.409. CC(CCC(=O)OC[C@H]1O[C@H](C#Cc2ccccc2)C=C[C@@H]1Oc1ccc(C)cc1)=NOC(C)CN1CCCCc2nc(C)c(C)cc21 (stereo partly drawn) was tested, and the z-score was -0.461. For CO[C@@H]1C=CCC(=O)N[C@@H](C)C(=O)OC[C@@H](OC)[C@H](C)C=CCC(=O)OC[C@H]1C, the z-score was -0.367. CO[C@@H]1[C@H](O)CO[C@H]1C=Cc1ccccc1 showed a z-score of 1.23.
